# Data: the supplement of paper PMC8728848
# About 410 targets per protein were measured; listed, in parts, are those with the strongest signals and a random draw of the rest.
# B1: RBMC2 (Vibrio cholerae) (protein)
# chain: KISVRSGFAIDAIGASASTLVGGTGGNLNAAVNVKDIKAIDLTWGKYYWGGYHLLALDFRMSNGSVISMGSKNYAYSKQTERFTVPAGSRIKGIKAWTAGWLLDGVQFELA
# What was measured:
# Assay in all cases: glycan array binding signal (z-score within array); higher = stronger binding
# Details in all cases: glycan notation: IUPAC condensed, linker removed
# [1] = biological target: Fuc(a1-2)Gal(b1-4)GlcNAc(b1-2)Man(a1-3)[Fuc(a1-2)Gal(b1-4)GlcNAc(b1-2)Man(a1-6)]Man(b1-4)GlcNAc(b1-4)GlcNAc
# Method in brief: (§1)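 From the Consortium for Functional Glycomics database, 3228 arrays were curated, keeping only those whose protein sequence was available. Binding is given as a within-array Z-score averaged across arrays sharing a protein sequence and across linkers. Negative Z-scores can be read as non-binding.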
# [2] = biological target: Fuc(a1-2)Gal(b1-4)GlcNAc(b1-2)[Fuc(a1-2)Gal(b1-4)GlcNAc(b1-4)]Man(a1-3)[Fuc(a1-2)Gal(b1-4)GlcNAc(b1-2)Man(a1-6)]Man(b1-4)GlcNAc(b1-4)GlcNAc
# Method in brief: as §1
# [3] = biological target: Fuc(a1-2)Gal(b1-4)GlcNAc(b1-3)Gal(b1-4)GlcNAc(b1-2)Man(a1-3)[Fuc(a1-2)Gal(b1-4)GlcNAc(b1-3)Gal(b1-4)GlcNAc(b1-2)Man(a1-6)]Man(b1-4)GlcNAc(b1-4)GlcNAc
# Method in brief: as §1
# [4] = biological target: Fuc(a1-2)Gal(b1-4)[Fuc(a1-3)]GlcNAc(b1-3)Gal(b1-4)[Fuc(a1-3)]GlcNAc(b1-3)Gal(b1-4)[Fuc(a1-3)]GlcNAc
# Method in brief: as §1
# [5] = biological target: Fuc(a1-2)Gal6S(b1-3)GlcNAc6S
# Method in brief: as §1
# [6] = biological target: Fuc(a1-2)[GalNAc(a1-3)]Gal(b1-4)GlcNAc(b1-3)Gal(b1-4)GlcNAc
# Method in brief: as §1
# [7] = biological target: Fuc(a1-2)[GalNAc(a1-3)]Gal(b1-4)GlcNAc(b1-3)GalNAc
# Method in brief: as §1
# [8] = biological target: Fuc(a1-2)[GalNAc(a1-3)]Gal(b1-4)[Fuc(a1-3)]GlcNAc
# Method in brief: as §1
# [9] = biological target: Fuc(a1-3)[GalNAc(b1-4)]GlcNAc
# Method in brief: as §1
# [10] = biological target: Gal(a1-3)Gal(b1-4)GlcNAc(b1-2)Man(a1-3)[Gal(a1-3)Gal(b1-4)GlcNAc(b1-2)Man(a1-6)]Man(b1-4)GlcNAc(b1-4)GlcNAc
# Method in brief: as §1
# [11] = biological target: Gal(a1-3)GalNAc
# Method in brief: as §1
# [12] = biological target: Gal(a1-4)Gal(b1-4)GlcNAc(b1-2)Man(a1-3)[Gal(a1-4)Gal(b1-4)GlcNAc(b1-2)Man(a1-6)]Man(b1-4)GlcNAc(b1-4)GlcNAc
# Method in brief: as §1
# [13] = biological target: Gal(b1-3)GalNAc(a1-3)[Fuc(a1-2)]Gal(b1-4)GlcNAc
# Method in brief: as §1
# [14] = biological target: Gal(b1-3)GlcNAc(a1-3)Gal(b1-4)GlcNAc
# Method in brief: as §1
# [15] = biological target: Gal(b1-3)GlcNAc(b1-2)Man(a1-3)[Gal(b1-3)GlcNAc(b1-2)Man(a1-6)]Man(b1-4)GlcNAc(b1-4)GlcNAc
# Method in brief: as §1
# [16] = biological target: Gal(b1-4)GlcNAc(a1-6)Gal(b1-4)GlcNAc
# Method in brief: as §1
# [17] = biological target: Gal(b1-4)GlcNAc(b1-2)Man(a1-3)[Gal(b1-4)GlcNAc(b1-2)Man(a1-6)]Man(b1-4)GlcNAc(b1-4)GlcNAc
# Method in brief: as §1
# [18] = biological target: Gal(b1-4)GlcNAc(b1-2)[Gal(b1-4)GlcNAc(b1-6)]Man(a1-6)[Gal(b1-4)GlcNAc(b1-2)Man(a1-3)]Man(b1-4)GlcNAc(b1-4)[Fuc(a1-6)]GlcNAc
# Method in brief: as §1
# [19] = biological target: Gal(b1-4)GlcNAc(b1-3)Gal(b1-4)GlcNAc
# Method in brief: as §1
# [20] = biological target: Gal(b1-4)GlcNAc(b1-3)Gal(b1-4)GlcNAc(b1-2)[Gal(b1-4)GlcNAc(b1-3)Gal(b1-4)GlcNAc(b1-6)]Man(a1-6)[Gal(b1-4)GlcNAc(b1-3)Gal(b1-4)GlcNAc(b1-2)Man(a1-3)]Man(b1-4)GlcNAc(b1-4)GlcNAc
# Method in brief: as §1
# [21] = biological target: Gal(b1-4)GlcNAc(b1-3)Gal(b1-4)GlcNAc(b1-3)Gal(b1-4)GlcNAc
# Method in brief: as §1
# [22] = biological target: Gal(b1-4)GlcNAc(b1-3)Gal(b1-4)GlcNAc(b1-3)GalNAc
# Method in brief: as §1
# [23] = biological target: Gal(b1-4)GlcNAc(b1-3)Gal(b1-4)GlcNAc(b1-3)[Gal(b1-4)GlcNAc(b1-3)Gal(b1-4)GlcNAc(b1-6)]GalNAc
# Method in brief: as §1
# [24] = biological target: Gal3S(b1-3)[Fuc(a1-4)]GlcNAc
# Method in brief: as §1
# [25] = biological target: Gal3S(b1-4)[Fuc(a1-3)]Glc6S
# Method in brief: as §1
# [26] = biological target: Gal6S(b1-3)GlcNAc
# Method in brief: as §1
# [27] = biological target: GalNAc(b1-4)GlcNAc(b1-2)Man(a1-3)[GalNAc(b1-4)GlcNAc(b1-2)Man(a1-6)]Man(b1-4)GlcNAc(b1-4)GlcNAc
# Method in brief: as §1
# [28] = biological target: GlcNAc(a1-4)Gal(b1-4)GlcNAc(b1-3)Gal(b1-4)GlcNAc
# Method in brief: as §1
# [29] = biological target: GlcNAc(b1-2)Man(a1-3)[GlcNAc(b1-2)Man(a1-6)]Man(b1-4)GlcNAc(b1-4)GlcNAc
# Method in brief: as §1
# [30] = biological target: GlcNAc(b1-2)[GlcNAc(b1-6)]Man(a1-6)[GlcNAc(b1-2)Man(a1-3)]Man(b1-4)GlcNAc(b1-4)GlcNAc
# Method in brief: as §1
# [31] = biological target: GlcNAc(b1-2)[GlcNAc(b1-6)]Man(a1-6)[GlcNAc(b1-2)Man(a1-3)]Man(b1-4)GlcNAc(b1-4)[Fuc(a1-6)]GlcNAc
# Method in brief: as §1
# [32] = biological target: GlcNAc(b1-3)Gal(b1-4)GlcNAc(b1-2)Man(a1-3)[GlcNAc(b1-3)Gal(b1-4)GlcNAc(b1-2)Man(a1-6)]Man(b1-4)GlcNAc(b1-4)[Fuc(a1-6)]GlcNAc
# Method in brief: as §1
# [33] = biological target: GlcNAc(b1-3)Gal(b1-4)GlcNAc(b1-3)Gal(b1-4)GlcNAc(b1-3)Gal(b1-4)GlcNAc(b1-3)Gal(b1-4)GlcNAc(b1-2)Man(a1-3)[GlcNAc(b1-3)Gal(b1-4)GlcNAc(b1-3)Gal(b1-4)GlcNAc(b1-3)Gal(b1-4)GlcNAc(b1-3)Gal(b1-4)GlcNAc(b1-2)Man(a1-6)]Man(b1-4)GlcNAc(b1-4)[Fuc(a1-6)]GlcNAc
# Method in brief: as §1
# [34] = biological target: GlcNAc(b1-3)Gal(b1-4)GlcNAc(b1-3)[GlcNAc(b1-3)Gal(b1-4)GlcNAc(b1-3)]GalNAc
# Method in brief: as §1
# [35] = biological target: GlcNAc(b1-6)GalNAc
# Method in brief: as §1
# [36] = biological target: Man(a1-2)Man(a1-3)[Man(a1-2)Man(a1-6)]Man
# Method in brief: as §1
# [37] = biological target: Man(a1-3)[Man(a1-6)]Man(b1-4)GlcNAc(b1-4)GlcNAc
# Method in brief: as §1
# [38] = biological target: Neu5Ac(a2-3)Gal(b1-3)GlcNAc(b1-2)Man(a1-3)[Neu5Ac(a2-3)Gal(b1-3)GlcNAc(b1-2)Man(a1-6)]Man(b1-4)GlcNAc(b1-4)GlcNAc
# Method in brief: as §1
# [39] = biological target: Neu5Ac(a2-3)Gal(b1-3)[GlcNAc(b1-6)]GalNAc
# Method in brief: as §1
# [40] = biological target: Neu5Ac(a2-3)Gal(b1-4)[Fuc(a1-3)]GlcNAc(b1-6)[Neu5Ac(a2-3)Gal(b1-3)]GalNAc
# Method in brief: as §1
# [41] = biological target: Neu5Ac(a2-3)[Neu5Ac(a2-6)]GalNAc
# Method in brief: as §1
# [42] = biological target: Neu5Ac(a2-6)Gal(b1-4)GlcNAc(b1-2)Man(a1-3)Man(b1-4)GlcNAc(b1-4)GlcNAc
# Method in brief: as §1
# [43] = biological target: Neu5Ac(a2-6)Gal(b1-4)GlcNAc(b1-2)Man(a1-3)[Man(a1-6)]Man(b1-4)GlcNAc(b1-4)GlcNAc
# Method in brief: as §1
# [44] = biological target: Neu5Ac(a2-6)Gal(b1-4)GlcNAc(b1-2)Man(a1-3)[Neu5Ac(a2-3)Gal(b1-4)GlcNAc(b1-2)Man(a1-6)]Man(b1-4)GlcNAc(b1-4)GlcNAc
# Method in brief: as §1
# [45] = biological target: Neu5Ac(a2-6)Gal(b1-4)GlcNAc(b1-2)Man(a1-3)[Neu5Ac(a2-6)Gal(b1-4)GlcNAc(b1-2)Man(a1-6)]Man(b1-4)GlcNAc(b1-4)[Fuc(a1-6)]GlcNAc
# Method in brief: as §1
# [46] = biological target: Neu5Ac(a2-6)Gal(b1-4)GlcNAc(b1-2)Man(a1-6)[Gal(b1-4)GlcNAc(b1-2)Man(a1-3)]Man(b1-4)GlcNAc(b1-4)GlcNAc
# Method in brief: as §1
# [47] = biological target: Neu5Ac(a2-6)Gal(b1-4)GlcNAc(b1-2)[Neu5Ac(a2-6)Gal(b1-4)GlcNAc(b1-4)]Man(a1-3)[GlcNAc(b1-4)][Neu5Ac(a2-6)Gal(b1-4)GlcNAc(b1-2)[Neu5Ac(a2-6)Gal(b1-4)GlcNAc(b1-6)]Man(a1-6)]Man(b1-4)GlcNAc(b1-4)GlcNAc
# Method in brief: as §1
# [48] = biological target: Neu5Ac(a2-6)Gal(b1-4)GlcNAc(b1-6)[Gal(b1-3)GlcNAc(b1-3)]Gal(b1-4)Glc
# Method in brief: as §1
binder,measurement,setting,value
B1,glycan array binding signal (z-score),[1],1.19
same,glycan array binding signal (z-score),[2],0.016
same,glycan array binding signal (z-score),[3],3.69
same,glycan array binding signal (z-score),[4],-0.273
same,glycan array binding signal (z-score),[5],-0.121
same,glycan array binding signal (z-score),[6],-0.171
same,glycan array binding signal (z-score),[7],-0.327
same,glycan array binding signal (z-score),[8],-0.4
same,glycan array binding signal (z-score),[9],-0.311
same,glycan array binding signal (z-score),[10],3.79
same,glycan array binding signal (z-score),[11],-0.276
same,glycan array binding signal (z-score),[12],4.07
same,glycan array binding signal (z-score),[13],-0.258
same,glycan array binding signal (z-score),[14],-0.3
same,glycan array binding signal (z-score),[15],3.3
same,glycan array binding signal (z-score),[16],-0.466
same,glycan array binding signal (z-score),[17],-0.184
same,glycan array binding signal (z-score),[18],0.211
same,glycan array binding signal (z-score),[19],-0.235
same,glycan array binding signal (z-score),[20],-0.097
same,glycan array binding signal (z-score),[21],-0.368
same,glycan array binding signal (z-score),[22],-0.363
same,glycan array binding signal (z-score),[23],-0.254
same,glycan array binding signal (z-score),[24],-0.327
same,glycan array binding signal (z-score),[25],-0.305
same,glycan array binding signal (z-score),[26],-0.328
same,glycan array binding signal (z-score),[27],1.47
same,glycan array binding signal (z-score),[28],-0.281
same,glycan array binding signal (z-score),[29],3.67
same,glycan array binding signal (z-score),[30],-0.232
same,glycan array binding signal (z-score),[31],-0.178
same,glycan array binding signal (z-score),[32],3.51
same,glycan array binding signal (z-score),[33],1.92
same,glycan array binding signal (z-score),[34],-0.222
same,glycan array binding signal (z-score),[35],-0.19
same,glycan array binding signal (z-score),[36],-0.48
same,glycan array binding signal (z-score),[37],4.41
same,glycan array binding signal (z-score),[38],-0.017
same,glycan array binding signal (z-score),[39],-0.155
same,glycan array binding signal (z-score),[40],-0.025
same,glycan array binding signal (z-score),[41],-0.245
same,glycan array binding signal (z-score),[42],-0.132
same,glycan array binding signal (z-score),[43],12.3
same,glycan array binding signal (z-score),[44],3.39
same,glycan array binding signal (z-score),[45],3.57
same,glycan array binding signal (z-score),[46],3.52
same,glycan array binding signal (z-score),[47],-0.425
same,glycan array binding signal (z-score),[48],-0.398
